KB-V1 MDR tox: KB-V1 MDR subline cytotoxicity; hit rate 3.4% among 400,000; Potency, µM (titrated, usually from 46.1 µM), hits mostly cytotoxic; KB-V1 MDR cells viability, CellTiter-Glo, 72 h; AID 1347076; also: % is scaled to controls: 0 for no effect and ±100 for the full control effect; nearly all actives have a fitted effect of over 60% in size
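Cytotoxicity toward P-gp-expressing KB-V1 cells was determined as loss of CellTiter-Glo luminescence after 72 h at 37 degrees C. Compounds were tested in quantitative HTS format across a concentration range, with curves fitted to normalized data.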
SW480 rerep: induces DNA re-replication in SW480 colon adenocarcinoma cells; SW480 DNA re-replication, Hoechst DNA content imaging, 48 h; Potency, µM (series often up to 46.1 µM), without a hit: top-dose re-replication activation, hits mostly activators; hit rate 1.8% among 340,000; AID 624297; also: % of control where 0% means no effect; nearly all actives have a fitted effect of over 55% in size
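Compounds, transferred as 23 nL by pin tool, were incubated with cells for 48 hr; DNA content per nucleus was then quantified by Hoechst staining and fluorescence plate imaging.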
KB-3-1 tox: kills parental KB-3-1 adenocarcinoma cells | KB-3-1 viability, CellTiter-Glo ATP luminescence, 72 h | Potency, µM (titrated, usually from 46.1 µM), usual class: cytotoxic | hit rate 1.4% among 400,000 | AID 1347075; also: % is scaled to controls: 0 for no effect and ±100 for the full control effect; nearly all actives have a fitted effect of over 60% in size
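Parental KB-3-1 viability, qHTS format: 72 h compound exposure, 37 °C; CellTiter-Glo; media-only wells and DMSO plates as controls; concentration-effect fits on corrected data.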
MCF10A rereplic: DNA re-replication induction in MCF 10a cells; MCF 10A DNA re-replication, Hoechst nuclear intensity, 48 h; Potency, µM (top dose mostly 46.1 µM), without a hit: at the top dose activity, positive = re-replication, most hits filed as activators; hit rate 2.9% among 350,000; AID 624296; also: % of control where 0% means no effect; nearly all actives have a fitted effect of over 50% in size
ELG1 DNA repair: blocks ELG1-dependent DNA repair in HEK293T cells; hit rate 2.3% among 330,000; Potency, µM (series often up to 46.1 µM), for the others: top-dose activity change, negative = inhibition, actives largely listed as inhibitors; HEK293T ELG1-luciferase reporter, luminescence, 16 h; DNA damage induced by 5-fluorouridine; AID 504467; also: % is scaled to controls: 0 for no effect and ±100 for the full control effect; nearly all actives have a fitted effect of over 55% in size
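Step one: seed 2,000 cells per well. Step two: pin-transfer compound or DMSO alongside 5-fluorouridine. Step three: incubate 16 hr, 37 °C, 5% CO2. Step four: add ONE-Glo, wait 30 min, read luminescence.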
The depositor's hits bear a star; i = inactive; u = inconclusive; x = not tested or not shown; ! = not confirmed by another sample; [ ] = another dose, or the depositor's remark. Compounds with a hit are over-represented: about 8.2% of the library has one in this group of screens. Calls follow the shape of the dose curve; as a rule, active = well fitted curve in the direction sought with a large enough effect; inconclusive = small, poorly fitted or top-dose-only effect, or another doubt; inactive = no such curve, though single readings can be large; an effect the other way counts as inactive or inconclusive. Potency is read from the fitted curve at half-maximal effect.

SMILES	KB-V1 MDR tox	SW480 rerep	KB-3-1 tox	MCF10A rereplic	ELG1 DNA repair
COc1ccc(C)cc1NC(=O)c1ccccc1NS(=O)(=O)c1ccc(Cl)s1	3.26µM*	-19.9%	5.17µM*	20.6µM*	u
O=C(c1ccc(Cl)cc1)c1ccc(OCC(=O)N2CCOCC2)cc1	18.4µM*	-0.5%	i	9.4%	0.0%
Nc1c(C(=O)N2CCCCC2)sc(=S)n1-c1ccccc1	18.4µM*	-0.7%	i	u	3.0%
Cc1ccc(S(=O)(=O)Nc2ccc3nc(N)sc3c2)cc1	20.6µM*	-2.8%	u	21.0%	u
O=C1NCCc2onc(-c3ccc(Br)cc3)c21	i	x	i	x	x
C=C1/C=C(\C)C(C)(O)CC(O)CC(=O)C(O)C(O)C(C)CC(C)OC(=O)/C(C)=C/CC/C=C/C(OC)C(O)CC(C)C1 (stereo unspecified)	i	-4.5%	i	u	14.6µM*
CCC1(C)Cc2c(sc3nc(SC)[nH]c(=S)c23)CO1 (stereo unspecified)	i	27.6%	i	u	-5.4%
NC(=O)c1sc(-c2ccsc2)cc1NS(=O)(=O)c1ccc(C(F)(F)F)cc1	u	0.7%	i	u	18.3µM*
S=C(NCc1ccco1)Nc1ccc(Oc2ccc(Cl)cc2)cc1	i	10.9%	i	7.31µM*	u
COC(=O)C(NC(=O)CC(C)C)(Nc1nc2c(s1)CCCC2)C(F)(F)F (stereo unspecified)	i	x	i	x	x
c1ccc(CN2CCN(c3nc(-c4ccccc4)nc(-n4ccnc4)n3)CC2)cc1	u	20.6µM*	u	u	-29.9%
O=C(CN1CCC(C(=O)c2ccc3c(c2)OCCO3)CC1)NCc1ccc(F)cc1	u	-2.1%	i	10.7%	-10.4%
CNC(=O)C(=O)NCC1CCCN1S(=O)(=O)c1cccs1 (stereo unspecified)	i	23.1µM*	i	7.5%	10.4%
CCOC(=O)c1cc2c(=O)n3cccc(C)c3nc2n(Cc2ccco2)c1=NC(=O)c1cccnc1	i	u	i	5.4%	-9.2%
OC(c1ccc(-c2ccccc2)cc1)c1ncc(-c2ccccc2)[nH]1 (stereo unspecified)	i	x	i	x	x
CS(=O)(=O)c1sc2nc(-c3cccs3)cc(-c3ccccc3)c2c1N	i	u	i	18.4µM*	-20.3%
Cc1ccc(Nc2nnc(-c3ccc(C)c(S(=O)(=O)NCc4nc5ccccc5[nH]4)c3)c3ccccc23)cc1	i	x	i	x	x
CCN(C[C@H]1N[C@@](Cc2ccccc2)(C(=O)OC)[C@H]2C(=O)N(C)C(=O)[C@@H]12)S(=O)(=O)c1ccc(OC(F)(F)F)cc1	u	u	i	-8.3%	20.6µM*
Cc1ccc(C(CC(=O)c2ccco2)SCCO)cc1 (stereo unspecified)	u	u	i	u	u
NC(=O)C1CCN(CC(=O)Nc2ccccc2Sc2ccc(Cl)cc2)CC1	i	-5.9%	i	11.8%	-16.1%
Cc1ccccc1-n1nc2c(c1NC(=O)c1ccc(Br)o1)CSC2	13µM*	5.3%	i	23.3%	7.2%
Cc1cnc2c(C)cccc2c1/C=C/c1ccc(N(C)C)cc1	i	x	u	x	x
Cn1c(=O)n(C)c2cc(NS(=O)(=O)c3ccc(C(C)(C)C)cc3)ccc21	u	-4.4%	i	3.2%	-11.9%
O=c1c2ccccc2ncn1-c1ccc(Br)cc1[N+](=O)[O-]	i	5.8µM*	i	u	-2.7%
CCOCCCNC(=S)NNC(=O)CCn1nc(C)c(Br)c1C	14.6µM*	u	i	0.0%	-2.3%
SMILES	KB-V1 MDR tox	SW480 rerep	KB-3-1 tox	MCF10A rereplic	ELG1 DNA repair
O=S(=O)(c1ccc(F)cc1)N1CCC(n2c(C(F)(F)F)nc3cccnc32)CC1	i	x	i	x	x
COc1cc(C(=O)N/N=C/c2cc([N+](=O)[O-])cs2)cc(OC)c1OC	1.16µM*	u	u	5.8µM*	1.2%
COc1ccc2c(c1OC)OCC2C (stereo unspecified)	14.6µM*	8.1%	u	u	x
O=S(=O)(c1ccc(Cl)s1)N1CCN(c2ncccn2)CC1	i	7.0%	i	18.4µM*	-14.0%
COc1ccccc1OCC(=O)N/N=C/c1cccc2cccnc12	i	u	i	13.3%	-16.1%
COc1cccc(OC)c1C(=O)Nc1cc(C)nn1-c1nc2ccccc2[nH]1	3.26µM*	u	14.6µM*	u	u
O=S(=O)(Nc1ccc(-n2cnnn2)cc1)c1ccc(Cl)s1	i	-11.0%	i	-11.0%	-4.1%
CC(=O)c1ccc(-n2nnnc2SCC(=O)N2CCc3ccccc3C2)cc1	11.6µM*	u	i	-3.1%	u
CC(=O)c1c(C)[nH]c(C(=O)Nc2ccc(C)c(S(=O)(=O)Nc3ccc(C)cc3C)c2)c1C	i	16.4µM*	i	11.6µM*	u
CCN(Cc1ccccc1)C(=O)c1cc2c(s1)-c1c(C)cccc1OC2	i	x	i	x	x
CCOC(=O)CSc1cccc2cccnc12	23.1µM*	6.51µM*	u	20.4%	u
CCC(=O)N1CCc2cc(S(=O)(=O)CCC(=O)Nc3cc(Cl)ccc3OC)ccc21	i	x	i	x	x
CCN=c1scc(-c2ccccc2)n1/N=C/c1ccccn1	u	-3.4%	8.2µM*	20.6µM*	u
Cc1ccc(-c2nc3ccccc3s2)cc1NC(=S)NC(=O)c1ccccc1	i	4.2%	i	13µM*	u
CC1CCC(C(C)C)C(OC(=O)Cn2c(-c3ccc(Br)cc3)[n+](C)c3ccccc32)C1 (stereo unspecified)	u	u	18.4µM*!	u	13µM*
Cc1ccccc1-c1nc(CN2CCCC2c2ccc(F)cc2)c(C)o1 (stereo unspecified)	i	4.9%	i	14.6µM*	-3.3%
